Compound activity as filed in PubChem BioAssay.
HttQ103 aggreg: qHTS Multiplex Assay to Identify Dual Action Probes in a Cell Model of Huntington: Aggregate Formation (GFP) | PC12 HttQ103-GFP aggregates, Acumen cytometry, 40 h | Potency, µM (top dose mostly 46.1 µM), hits mostly inhibitors | 1.1% of 220,000 active; further: nearly all actives have a fitted effect of over 60% in size
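Compounds (qHTS titration) were added to PC12 cells expressing an ecdysone-driven HTT exon 1 Q103–GFP fusion after induction with 100 nM tebufenozide. Aggregate formation was measured as GFP objects in cell lysates.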
ALDH1A1 block: qHTS Assay for Inhibitors of Aldehyde Dehydrogenase 1 (ALDH1A1); Aldehyde dehydrogenase 1A1 (Homo sapiens), P00352; Purified ALDH1A1, NADH fluorescence, propionaldehyde substrate; Potency, µM (series often up to 75.3 µM), actives largely listed as inhibitors; 7.3% of 220,000 active; active means well fitted inhibition curve with a large enough effect, not every such curve was filed as active; inconclusive means small, poorly fitted or top-dose-only effect, or another doubt; inactive means no such curve, though single readings can be large or run the other way
Target sequence (P00352 whole entry, looked up): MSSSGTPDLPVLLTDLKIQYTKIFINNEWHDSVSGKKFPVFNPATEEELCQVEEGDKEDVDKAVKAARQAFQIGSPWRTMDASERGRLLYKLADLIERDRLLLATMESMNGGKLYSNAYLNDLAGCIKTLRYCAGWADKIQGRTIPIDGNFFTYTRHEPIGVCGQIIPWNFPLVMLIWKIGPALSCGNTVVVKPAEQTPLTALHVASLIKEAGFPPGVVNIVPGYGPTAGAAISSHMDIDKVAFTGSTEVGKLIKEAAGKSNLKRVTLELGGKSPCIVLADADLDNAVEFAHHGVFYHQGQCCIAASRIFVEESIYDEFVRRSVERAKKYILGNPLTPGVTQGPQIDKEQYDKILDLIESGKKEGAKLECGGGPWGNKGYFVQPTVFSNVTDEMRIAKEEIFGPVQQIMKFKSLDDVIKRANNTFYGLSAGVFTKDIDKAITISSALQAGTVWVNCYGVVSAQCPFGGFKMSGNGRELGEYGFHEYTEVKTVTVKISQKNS
Luc counter: Counterscreen for Luciferase (Kinase-Glo TM) Inhibition | Kinase-Glo luciferase, ATP luminescence, 8 min | Potency, µM (series often up to 38.3 µM), usual class: inhibitors | Luciferin 4-monooxygenase (Photuris pensylvanica), Q27757 | 0.28% of 200,000 active | AID 1379, 2008; further: nearly all actives have a fitted effect of over 60% in size
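Compounds were added to a substrate mix at pH 7.2 (50 mM imidazole, 10 uM ATP, within the enzyme's linear range), followed by Kinase-Glo detection reagent; luminescence was measured after 8 minutes at ambient temperature.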
HTT ATP protect: qHTS Multiplex Assay to Identify Dual Action Probes in a Cell Model of Huntington: Cytoprotection (ATP). 0.14% of 230,000 active. PC12 HTT-Q103 induced, cytoprotection, ATP luminescence, 40 h. AID 1471, 2008. Potency, µM (series often up to 56.4 µM), most hits filed as activators; further: nearly all actives have a fitted effect of over 45% in size
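Cells were plated at 1500 per well in phenol red-free DMEM with 5% equine and 5% calf serum. Tebufenozide (100 nM final) and compounds were added, then ATPlite reagent, and luminescence was read.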
LMNA splice mod: qHTS Assay for Modulators of Lamin A Splicing; Potency, µM (highest dose often 46.1 µM), most hits filed as inhibitors; HeLa LMNA splicing GFP/RFP minigene ratio, 48 h; 0.01% of 200,000 active; active means well fitted inhibition curve with a large enough effect in the signal ratio, with a control signal flat, not every such curve was filed as active; inconclusive means small, poorly fitted or top-dose-only effect, or effect the other way, or a change in a side signal; the % refers to the signal ratio
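S3 HeLa cells stably expressing lamin A-EGFP splicing minigene plus DsRed2, 600 cells/well, 48 h compound exposure at 37C. Laser-scanning cytometry; analysed as GFP (500-530 nm)/RFP (575-640 nm) total intensity ratio; 0.5% DMSO vehicle.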
HPGD block: qHTS Assay for Inhibitors of HPGD (15-Hydroxyprostaglandin Dehydrogenase). 4.3% of 150,000 active. 15-hydroxyprostaglandin dehydrogenase [NAD(+)] (Homo sapiens), P15428. purified HPGD, NADH fluorescence kinetic, PGE2 substrate. Potency, µM, actives largely listed as inhibitors; active means well fitted inhibition curve with a large enough effect, not every such curve was filed as active; inconclusive means small, poorly fitted or top-dose-only effect, or another doubt; inactive means no such curve, though single readings can be large or run the other way
Target sequence (P15428 whole entry, looked up): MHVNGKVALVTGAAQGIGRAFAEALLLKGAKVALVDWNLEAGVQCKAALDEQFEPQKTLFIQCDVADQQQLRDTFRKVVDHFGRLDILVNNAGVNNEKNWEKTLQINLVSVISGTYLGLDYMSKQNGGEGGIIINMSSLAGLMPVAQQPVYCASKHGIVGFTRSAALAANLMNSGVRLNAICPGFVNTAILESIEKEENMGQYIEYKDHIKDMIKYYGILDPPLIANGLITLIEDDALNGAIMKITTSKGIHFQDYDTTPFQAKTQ
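20 nM HPGD preincubated 15 min at room temperature with compound in 50 mM Tris-HCl pH 8, 0.01% Tween 20. Started with 1 mM NAD+ and 30 uM prostaglandin E2; NADH fluorescence (360/450 nm) read 5 times over 30-s intervals, last minus first.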
Large screens that a line does not name were inactive. A selection: hits, their analogues and other compounds. The true share with any hit is near 9%. Unless noted, the call rests on the fitted dose curve; in most records, active means well fitted curve in the direction sought with a large enough effect; inconclusive means small, poorly fitted or top-dose-only effect, or another doubt; inactive means no such curve, though single readings can be large; an effect the other way counts as inactive or inconclusive.

O=[N+]([O-])c1ccc(C[n+]2ccc(Cc3ccccc3)cc2)cc1	ALDH1A1 block 25µM (no result: LMNA splice mod, HPGD block)
COc1ccc(N2CCN(C(=O)c3ccc(NS(=O)(=O)c4ccc(F)c(F)c4)cc3)CC2)cc1	HttQ103 aggreg 10µM, LMNA splice mod inconclusive
Cc1cccc(NC(=O)/C(C#N)=C\c2cn(CC(=O)O)c3ccccc23)c1	ALDH1A1 block 20µM (no result: LMNA splice mod, HPGD block)
COc1cccc(-c2nc(CS(=O)(=O)CC(=O)NCc3ccccc3OC)c(C)o2)c1	none
Cc1ccc(N2C(=O)CC(Sc3ncccc3C(=O)O)C2=O)cc1 (stereo not given)	none (no result: LMNA splice mod, HPGD block)
Cc1c(N2C(=O)c3ccc(F)cc3C2=O)c(=O)n(-c2ccccc2)n1C	none
Cc1cccc2c1N(C)C(=O)C2=O	ALDH1A1 block 1.8µM (no result: LMNA splice mod, HPGD block)
Cc1ccc(-c2noc(CCC(=O)N(C)c3ccccc3C)n2)cc1	HttQ103 aggreg inconclusive, LMNA splice mod inconclusive, HPGD block 14µM
CC(=O)N1CCC2(CC1)CN(C(=O)Nc1cccc(C#N)c1)C2	none (no result: HttQ103 aggreg, LMNA splice mod)
O=c1c(Cc2ccccc2)c(O)ccn1Cc1ccc2c(c1)OCO2	ALDH1A1 block 2.2µM (no result: HPGD block)
O=C(O)c1ccc(/C=C2\SC(=Nc3ccccc3)N(c3ccccc3)C2=O)cc1	ALDH1A1 block 15.8µM, HTT ATP protect 12.6µM (no result: LMNA splice mod, HPGD block)
Nc1cc(=O)[nH]c(SCc2nnc(-c3ccccc3)o2)n1	none
Cc1ccc(N=Nc2c(O)c(S(=O)(=O)O)cc3cc(S(=O)(=O)O)ccc23)c(C)c1	ALDH1A1 block inconclusive (no result: HttQ103 aggreg, LMNA splice mod)
O=C(CSc1nnnn1C1CCCC1)Nc1ccc2c(c1)OCO2	ALDH1A1 block 11.2µM
Cc1ccc(-c2noc(CCC(=O)Nc3ccccc3C)n2)cc1	LMNA splice mod inconclusive
Cc1ccc(NC2=C/C(=N/S(=O)(=O)c3cccs3)c3ccccc3C2=O)cc1	HttQ103 aggreg 3.55µM, LMNA splice mod inconclusive (no result: HTT ATP protect)
CCc1ccc(NC(=O)N(CCN2CCOCC2)Cc2ccc3c(c2)CCCN3CC)cc1	ALDH1A1 block inconclusive, HPGD block inconclusive
CC(=O)Nc1ccc(CN2CCN(c3cccc(C(F)(F)F)c3)CC2)cc1	ALDH1A1 block inconclusive
O=C(c1cn(-c2ccccc2)nc1-c1ccccc1)n1nnc2ccccc21	HttQ103 aggreg inconclusive, ALDH1A1 block inconclusive
O=C(c1ccc(S(=O)(=O)N2CCCCC2)cc1)N1CCN(CCN2C(=O)c3cccc4cccc(c34)C2=O)CC1	ALDH1A1 block 0.63µM, LMNA splice mod inconclusive (no result: HPGD block)
Cc1cc(/C=N/NC(N)=S)c(C)n1-c1ccc(Cl)cc1	ALDH1A1 block 32µM
Nc1c(-c2ccccc2)cnc2cc(-c3ccccc3)nn12	none (no result: HPGD block)
CCc1ccc(NC(=S)NCc2ccccc2)cc1	none (no result: LMNA splice mod, HPGD block)
COc1ccccc1NCC(=O)Nc1cc(S(=O)(=O)N2CCOCC2)ccc1N1CCOCC1	none (no result: LMNA splice mod, HPGD block)
Cc1ccc(-c2nn(-c3ccccc3)cc2CNCc2ccccc2)cc1	HttQ103 aggreg inconclusive, ALDH1A1 block 22µM, LMNA splice mod inconclusive (no result: HPGD block)
COc1ccccc1C(=O)Nc1cccc(C(=O)OCc2cc(=O)n3nc(C4CC4)sc3n2)c1	none (no result: HttQ103 aggreg, ALDH1A1 block, Luc counter, HTT ATP protect, HPGD block)
CCCCC1=CC2=CC(=O)C(C)(OC(=O)CCc3ccccc3)C(=O)C2=CO1 (stereo not given)	HTT ATP protect inconclusive (no result: LMNA splice mod)
Cc1ccccc1OCC(=O)NN1C(=O)C2C3C=CC(O3)C2C1=O (stereo not given)	ALDH1A1 block 8.91µM (no result: HPGD block)
C=CCn1c(-c2ccccc2[N+](=O)[O-])n[nH]c1=S	ALDH1A1 block inconclusive (no result: LMNA splice mod, HPGD block)
Cc1ccc(N(NC(=O)C(O)(c2ccccc2)c2ccccc2)C(=O)CCl)cc1	HttQ103 aggreg 5µM, ALDH1A1 block inconclusive, HPGD block 11µM
Cn1nc(C(=O)OCCN2C(=O)c3ccccc3C2=O)c2ccccc2c1=O	HPGD block 20µM
Cc1cc(/C=C(\C#N)C(=O)Nc2ccccc2)c(C)n1-c1cccnc1	LMNA splice mod inconclusive
Cc1cc(=O)oc2cc(O)c(O)cc12	ALDH1A1 block inconclusive, HPGD block inconclusive (no result: HttQ103 aggreg, HTT ATP protect)
CCSc1nc2ccccc2n1C(=O)c1ccc(S(=O)(=O)N2CCCCCC2)cc1	none
Cc1ccc(S(=O)(=O)N/N=C/c2c(F)cccc2Cl)cc1	ALDH1A1 block 28µM
COC(=O)c1ccccc1NC(=O)CNc1cc(OC)c(OC)cc1C	ALDH1A1 block 10µM, LMNA splice mod inconclusive
COc1ccc(-c2nnn(CC(=O)NCCc3ccc(OC)c(OC)c3)n2)cc1	none (no result: HPGD block)
Cc1cc(C)nc(N2CCN(C(=O)c3ccc(S(=O)(=O)N4CCCCCC4)cc3)CC2)n1	ALDH1A1 block 18µM, LMNA splice mod inconclusive (no result: HPGD block)
CC(=O)N1NC(=Nc2ccccc2)SC1(C)C	none (no result: HPGD block)
COc1cc(Cl)ccc1NC(=S)N(CCCN1CCOCC1)Cc1cn(C)c2ccccc12	HttQ103 aggreg inconclusive, ALDH1A1 block inconclusive, LMNA splice mod inconclusive, HPGD block inconclusive
C(=N\N1CCN(Cc2ccccc2)CC1)/c1ccccc1	none (no result: ALDH1A1 block, Luc counter, LMNA splice mod, HPGD block)
O=C1CC(N2CCN(c3ccc(F)cc3)CC2)C(=O)N1c1ccc2c(c1)OCO2 (stereo not given)	ALDH1A1 block 19µM (no result: LMNA splice mod, HPGD block)
CCc1ccc(C(=O)COC(=O)C(CCSC)NC(=O)C23CC4CC(CC(C4)C2)C3)cc1 (stereo not given)	none
O=[N+]([O-])C(=C1SCCS1)C(=C(Cl)Cl)N1CCCCC1	ALDH1A1 block inconclusive (no result: LMNA splice mod, HPGD block)
CCCN1C/C(=C/c2cccc([N+](=O)[O-])c2)C(=O)/C(=C/c2cccc([N+](=O)[O-])c2)C1	ALDH1A1 block 20µM
Cc1ccc(S(=O)(=O)NCc2ccncc2)cc1C	none (no result: HPGD block)
Cc1cccc(-c2nc(CSc3nc4c(c(=O)[nH]3)CCC4)c(C)o2)c1	LMNA splice mod inconclusive, HPGD block 2.8µM (no result: HTT ATP protect)
COc1cccc(/C=N/NC(=O)c2c(C)nc3ccc(Br)cn23)c1O	HttQ103 aggreg 2.2µM, ALDH1A1 block inconclusive (no result: LMNA splice mod, HPGD block)
COc1cccc(CN2CCN(Cc3nc(-c4cccc(F)c4F)oc3C)CC2=O)c1	ALDH1A1 block 25µM, LMNA splice mod inconclusive (no result: HPGD block)
Cc1ccc(N(C(=O)Nc2ccccc2)C2=NCC(C)S2)cc1 (stereo not given)	HPGD block 11µM
CC(=O)c1ccc(NC(=O)CSCC(=O)Nc2ccc3ccccc3c2)cc1	ALDH1A1 block inconclusive
CCCCN1C(=O)/C(=C2/Sc3ccccc3N2C)S/C1=N\c1ncn[nH]1	none (no result: LMNA splice mod, HPGD block)
